Screen size: about 140,000 compounds; about 2,100 (1.5%) were called active. Many of the other results were omitted from the sample, so actives are more common in it than they were. Values without a mark were called inactive.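 Rule for the calls: active = viability at or under a set limit, the compound median less 4 SD (cut at about 6% in these data); inactive = the rest.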
Assay: primary screen for growth suppressors in beta-catenin knockout HCT116 cells (colon tumor, human) (AID 818);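 note: 0% = Hyamine 1622 control at 20 µM and 100% = untreated cell control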
Details: CellTiter-Glo, 60 h, at 10 µM, stronger effect = lower value

Structure (SMILES) | viability
COc1cc(Cl)c(C)cc1NC(=O)COC(=O)c1cc(SC)ccc1Cl | 79.6%
COc1cc(OC)cc(C(=O)N[C@H](C(=O)OCC(=O)NC(C)c2ccccc2)C(C)C)c1 (stereo partly specified) | 83.7%
O=C(Nc1ccc(CSc2ccccc2)cc1)c1ccc(CN2CCOCC2)cc1 | 12.2%
COc1ccc(Oc2c(Cl)cnn(-c3ccccc3)c2=O)cc1 | 5.5% (active)
Cc1cccc(OCC(=O)NC(=S)Nc2ccccc2N2CCOCC2)c1 | 98.4%
Fc1ccc2c(c1)C(c1cccnc1)=NNC(c1cccs1)=N2 | 40.4%
Cc1ccc(Sc2ccncc2S(N)(=O)=O)cc1 | 87.3%
COc1cccc2sc(NNC(=O)c3nc4ccccc4s3)nc12 | 14.9%
CC(=O)c1c(O)cc2n(c1=O)-c1ccc(Cl)cc1C2(C)C | 91.5%
O=C(/C=C\c1ccc2c(c1)OCO2)NC1(C(=O)Nc2ccc3c(c2)OCCO3)CCCCC1 | 102%
CCn1ncc(CNC(=O)C2(C)CC2(Br)Br)c1C (stereo unspecified) | 94.3%
CC1CCCC(NC(=O)COC(=O)[C@@H]2CC(O)CN2S(=O)(=O)c2ccc3c(c2)OCCO3)C1C (stereo partly specified) | 96.2%
O=C(CCC(=O)c1cccs1)NCc1ccccc1 | 88.8%
Cc1c(/C=N/N2C(=O)C3C4C=CC(C4)C3C2=O)c2ccccc2n1C (stereo unspecified) | 90.7%
CCOc1ccccc1C1CC(c2cccc(NS(C)(=O)=O)c2)=NN1C(=O)c1ccccc1 (stereo unspecified) | 79.6%
CCCCN1C(=O)c2ccc(C(=O)Nc3ccc(S(=O)(=O)N(C)C)cc3)cc2C1=O | 93.3%
Oc1c(CN2CCN(c3ccc(F)cc3)CC2)cc(Cl)c2cccnc12 | 3.91% (active)
CCNS(=O)(=O)c1ccc(NC(=O)c2cncc(Br)c2)cc1 | 97.6%
Cc1ccc(-c2csc(NC(=O)c3cccs3)n2)cc1 | 95.5%
CCC(C)C(=O)Nc1cc([N+](=O)[O-])ccc1Cl (stereo unspecified) | 96.4%
COc1ccccc1-n1nnnc1S(=O)(=O)Cc1ccc(Cl)cc1 | 2.91% (active)

Structure (SMILES) | viability
CCN(C(=O)COc1cccnc1[N+](=O)[O-])C1CCS(=O)(=O)C1 (stereo unspecified) | 85.6%
Cc1ccc(C(=O)NCC2CCCO2)o1 (stereo unspecified) | 106%
Cc1ccc(NC(=O)CN(C)Cc2ccc(F)cc2)c([N+](=O)[O-])c1 | 91.3%
CCOC(=O)c1cnc(-n2nc(C)cc2C)nc1NNc1cc(C)nc(-c2ccccc2)n1 | 3.41% (active)
O=[N+]([O-])c1ccc(N/N=C2/CCCCC2c2ccccn2)c([N+](=O)[O-])c1 (stereo unspecified) | 79.6%
COc1cccc(-n2c(SCC(=O)c3c[nH]c4ccccc34)nc3ccccc3c2=O)c1 | 73.3%
CCOc1ccc2nc(Cl)c(C3CC(c4ccccc4)=NN3C(=O)c3cccs3)cc2c1 (stereo unspecified) | 1.68% (active)
O=C(/C=C/NCc1ccc(F)cc1)c1ccccc1 | 87.5%
N=C(N)SCc1cccc2ccccc12 | 79.3%
Cc1ccccc1OC/C(O)=C(\C#N)c1nc2ccccc2[nH]1 | 78.6%
CN(C)S(=O)(=O)c1cccc(NC(=S)N/N=C/C(=O)c2ccccc2)c1 | 6.06% (active)
Cc1ccc2c(c1)C(c1ccccc1)N(C(=O)c1ccc(S(=O)(=O)N3CCOCC3)cc1)CC(=O)N2 (stereo unspecified) | 94.9%
O=C(O)C1CC=C(Cl)CC1C(=O)NCc1ccccc1 (stereo unspecified) | 90%
COc1ccc(NC(=O)CC2C(=O)OCC3CCCCN32)cc1Cl (stereo unspecified) | 93.4%
COc1cc2c(cc1OC)C(Nc1ccc(S(N)(=O)=O)cc1)=NC(C)(C)C2 | 101%
COc1ccc(C(CCNCc2ccccc2F)c2ccc(F)cc2)cc1 (stereo unspecified) | 9.17%
Cc1ccc(-n2c(SCC(=O)N/N=C/C=C/c3ccccc3[N+](=O)[O-])nc3ccccc3c2=O)cc1 | 83.5%
COc1ccc2c(-c3ccccc3)cc(SCC(=O)N(C)C3CCS(=O)(=O)C3)nc2c1 (stereo unspecified) | 81.2%
O=[N+]([O-])c1ccc(C=Nc2ccc(Cl)cc2Cl)s1 | 3.51% (active)
COc1ccc(/C=C(/NC(=O)c2ccc(C)cc2)c2nc3ccccc3[nH]2)cc1OC | 87.3%
Cc1cc(-c2n[nH]c(=S)n2/N=C/C(Br)=C/c2ccccc2)n[nH]1 | 2.95% (active)

Structure (SMILES) | viability
CN(C)C(=O)c1ccc2c(c1)C1C3CCC(C3)C1C(c1ccccc1)N2 (stereo unspecified) | 83.3%
CC[C@H]1CN2CCc3cc(OC)c(OC)cc3[C@@H]2C[C@@H]1C[C@H]1NCCc2cc(OC)c(OC)cc21 | 4.12% (active)
Cn1c(C(=O)NCCN2CCc3ccccc3C2)cc2c(=O)[nH]c3ccccc3c21 | 87.4%
CC1=CC(C)(C)Nc2ccc(OC(=O)CN3C(=O)C4CCCCC4C3=O)cc21 (stereo unspecified) | 0.52% (active)
COc1ccc(CC(=O)N/N=C(\C)c2ccccn2)cc1 | 3.98% (active)
Oc1c(Br)cccc1/C=N/Nc1c(F)c(F)c(F)c(F)c1F | 51%
COC(=O)c1ccc(C(=O)OC)c(NC(=S)N2CCN(c3cc(Cl)ccc3C)CC2)c1 | 92.1%
CC(=O)Nc1ccc(S(=O)(=O)NCC(=O)OCc2cc(=O)oc3ccc4ccccc4c23)cc1 | 83.8%
CCOC(=O)c1c(C)[nH]c2c1-c1ccccc1C(=O)C2=O | 1.06% (active)
COc1cc(OC)nc(N/N=C(\c2ccccc2)c2ccncc2)n1 | 63.6%
Cc1ccc(C(=O)NC(=S)NCCN2CCOCC2)cc1 | 101%
Cc1ccc(-c2nn(-c3ccccc3)cc2/C=N/NC(=O)c2ccc3c(c2)OCO3)cc1 | 36.6%
COc1cccc(NC(=O)Cc2ccc(C)cc2)c1 | 99.6%
O=C(CC(=O)Nc1ccc(Cl)c(Cl)c1)N/N=C/c1ccc(O)cc1 | 81%
O=c1c2sccc2nc(SCc2cc(=O)n3ccccc3n2)n1-c1ccc(Br)cc1 | 59.1%
S=c1[nH]nc(-c2cccnc2)n1/N=C/C(Cl)=C\c1ccccc1 | 10.2%
Cc1cc(N2CCOCC2)nc(-c2ccc(Br)cc2)n1 | 82.4%
Cc1cc2c(C)nc(N/N=C/c3ccccc3)nc2o1 | 92%
Cc1sc2nc(CC(N)=O)[nH]c(=O)c2c1-c1ccccc1 | 90.4%

— PubChem BioAssay AID818 (SRMLSC, 2007)
